Many of the other results were omitted from the sample, so hits are more common in it than they were.
Tg IFNy HTS = T. gondii growth inhibition with IFN-gamma, primary screen, cell-based; activity change, negative = inhibition, % (concentration not given with the values); 69,000 compounds, 3.8% hits; Toxoplasma gondii growth in IFN-gamma-treated host cells; active compounds read low; AID 1259416, 2018; in the data active means activity change below about -70%, passing the limit was not always enough;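 further: host cells are HeLa cells infected with Toxoplasma gondii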
An asterisk follows results filed as active; ! = repeats disagree.

`CC(C)c1ccc(NC(=O)C2CC(=O)N(CCc3c[nH]c4ccc(Cl)cc34)C2)cc1` (centres undefined) gave Tg IFNy HTS -70.
`COc1ccc(C2(C(=O)N3CCCC(O)(CO)C3)CC2)cc1` (centres undefined) gave Tg IFNy HTS 4.
`COC(C(=O)N1N=C(c2c(-c3ccccc3)c3cc(Cl)ccc3[nH]c2=O)CC1c1ccccc1)c1ccccc1` (centres undefined) gave Tg IFNy HTS -102*.
For CCOC(=O)c1nc(NCCc2ccc(C)cc2)c2ccccc2n1 the results were Tg IFNy HTS -73*.
`COC(=O)c1cccc(CN2CCC2c2ccc(F)cc2)n1` (centres undefined) gave Tg IFNy HTS -2.
Screening COCC(=O)Nc1ccccc1-c1ccc(C(C)C)cc1 returned Tg IFNy HTS 177.
CN(C)C1CC2(CCN(C(=O)c3ccno3)CC2)C1 was read as Tg IFNy HTS -1.
For COc1ccccc1/C=C/CN1CCOC(c2cc(C(=O)NC(C)C)c3ccccc3n2)C1 (centres undefined) the results were Tg IFNy HTS 12.
For CCc1ccc(Nc2nc(C(=O)NC)nc3ccccc23)cc1 the results were Tg IFNy HTS -6.
Screening Cc1cccc(Nc2ncnc3ccccc23)c1 returned Tg IFNy HTS -51.
Screening CC(=O)O[C@@]12CO[C@@H]1C[C@H](O)[C@@]1(C)C(=O)[C@H](O)C3=C(C)[C@@H](OC(=O)[C@H](O)[C@@H](NC(=O)OC(C)(C)C)c4ccccc4)C[C@@](O)([C@@H](OC(=O)c4ccccc4)C12)C3(C)C (some centres undefined) returned Tg IFNy HTS -83*.
Screening CCc1nc(N)c(C#N)c(-c2ccccc2)c1C returned Tg IFNy HTS 12.
For CCSc1nnc(NC(=O)CCc2ccc(C)o2)s1 the results were Tg IFNy HTS 19.
For CC1Cc2ccccc2N1S(=O)(=O)c1cc2c3c(c1)CCC(=O)N3CCC2 (centres undefined) the results were Tg IFNy HTS 4.
For CN1CCCN=C1COC(=O)C(O)(c1ccccc1)C1CCCCC1 (centres undefined) the results were Tg IFNy HTS -74*!.
For NCC(c1ccco1)N1CCCCCC1 (centres undefined) the results were Tg IFNy HTS 12.
Screening CC(C)(C)NC(=O)N1CCC(Nc2nccc(C(F)(F)F)n2)CC1 returned Tg IFNy HTS -62.
`Brc1ccc2[nH]c3c(c2c1)CCCC3NCc1ccccc1` (centres undefined) gave Tg IFNy HTS -98*.
For COCC1(C(=O)Nc2cccc(NC(=O)c3ccccc3OC)c2)CCC1 the results were Tg IFNy HTS -2.
`Cc1nn(C)cc1C(C)n1ccnc1-c1nn(C)c2cccc(Cl)c12` (centres undefined) gave Tg IFNy HTS -5.
O=C(Nc1ccc(Cl)cc1)c1csnn1 was read as Tg IFNy HTS 28.
`Cc1cccc(Nc2nc(-c3nnc(-c4cccc(C)c4)o3)nc3ccccc23)c1` gave Tg IFNy HTS -24.
For COc1ccc(S(=O)(=O)N2CCC(c3ccc4c(C)nn(C)c4n3)CC2)cc1 the results were Tg IFNy HTS -91*.
`COc1ccc(NS(=O)(=O)c2cc3c4c(c2)CCN4C(=O)CC3)cc1` gave Tg IFNy HTS -15.
O=C(Nc1ccccc1)c1ccccc1O was read as Tg IFNy HTS -18.
For C=CCOCC1c2nnn(CC)c2CCN1Cc1c(C)noc1C (centres undefined) the results were Tg IFNy HTS 65.
Screening COc1ccc(S(=O)(=O)N2CCC3(CC2)Nc2cc(OC)ccc2-n2cccc23)cc1 returned Tg IFNy HTS 18.
Screening CC(C)(C)c1[nH]cnc1/C=c1\[nH]c(=O)/c(=C/c2ccccc2)[nH]c1=O returned Tg IFNy HTS -87*.
Screening CCC[C@H](Nc1nc(-c2ccc(NC(=O)NCC)c(OC)c2)ncc1C)c1cccnc1 returned Tg IFNy HTS -78*.
`Cc1ccc(-c2nc(Cn3nnc(-c4nc(-c5ccc(OCC(C)C)cc5)no4)c3C)c(C)o2)cc1` gave Tg IFNy HTS -11.
For Cc1oc(-c2ccc(C(=O)NCc3cccs3)cc2)nc1CN1CCN(c2ccccc2)CC1 the results were Tg IFNy HTS -57.
CC(=O)NCCn1cnc(-c2ccccc2)c1-c1nc2ccccc2n1C was read as Tg IFNy HTS 7.
`CCn1c(=O)c(-c2nc(-c3ccccc3)no2)c(O)c2ccc(F)cc21` gave Tg IFNy HTS -19.
Screening COc1cc2c(c(OC)c1OC)C(=O)CC2 returned Tg IFNy HTS 73.
`COc1ccc(NC(=O)c2ccc3nc(-c4ccoc4)c(-c4ccoc4)nc3c2)cc1OC` gave Tg IFNy HTS 57.

From PubChem
